Unmarked numbers belong to inactive results. Activity calls are given as the source filed them. Cut-off read from the data, not from the text of the source: active = potency below about 10 µM; inactive = the rest.
Potency is the fitted concentration of half-maximal effect.

Chain of Lysosomal acid glucosylceramidase (Homo sapiens) (P04062 whole entry, looked up): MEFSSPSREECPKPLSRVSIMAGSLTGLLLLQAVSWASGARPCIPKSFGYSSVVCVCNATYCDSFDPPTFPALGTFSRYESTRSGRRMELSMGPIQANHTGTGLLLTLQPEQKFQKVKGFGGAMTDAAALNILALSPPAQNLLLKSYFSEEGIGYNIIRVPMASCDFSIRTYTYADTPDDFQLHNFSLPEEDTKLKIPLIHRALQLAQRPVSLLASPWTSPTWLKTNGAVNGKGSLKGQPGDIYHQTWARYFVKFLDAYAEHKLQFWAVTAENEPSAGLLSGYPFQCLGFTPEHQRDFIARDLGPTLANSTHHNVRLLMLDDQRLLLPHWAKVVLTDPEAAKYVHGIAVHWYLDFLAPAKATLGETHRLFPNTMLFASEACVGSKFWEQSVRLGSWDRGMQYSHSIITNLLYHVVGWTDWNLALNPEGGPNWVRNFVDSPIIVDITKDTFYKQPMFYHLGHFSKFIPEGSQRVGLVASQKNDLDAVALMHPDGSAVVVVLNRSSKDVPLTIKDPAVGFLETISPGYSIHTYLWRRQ

The target of this experiment is Lysosomal acid glucosylceramidase (Homo sapiens) (UniProt P04062). Briefly: Glucocerebrosidase-p2 (AID 348). As to conditions: purified GBA, blue fluorogenic substrate, 40 min. The source says:
Beta-glucocerebrosidase catalyzes the hydrolysis of beta-glucocerebroside to glucose and ceramide. The inherited deficiency of beta-glucocerebrosidase results in Gaucher disease, which is characterized by a wide variety of symptoms including hepatosplenomegaly, anemia, thrombocytopenia, bony lesions and bone marrow infiltration with characteristic storage cells, known as Gaucher cells. There are also forms of the disorder affecting the central nervous system. Patients with the same genotypes can manifest with diverse clinical presentations and it is believed that improper folding and trafficking of beta-glucocerbrosidase may contribute to the phenotypes observed.
Low molecular weight molecules, acting as chaperones, may potentially restore trafficking of misfolded beta-glucocerebrosidase from the endoplasmic reticulum to the lysosomes, thereby enhancing functional lysosomal beta-glucocerebrosidase activity.
Using normal beta-glucocerebrosidase, an assay was developed to screen for small molecule inhibitors that could potentially act as molecular chaperones on the mutant forms [developed with NIH investigator Dr. Ellen Sidransky#s laboratory]. Two pro-fluorescent substrates were chosen for two screens against a small molecule library. One beta-glucocerebrosidase assay used Resorufin beta-D-Glucopyranoside (Marker Gene Technology Inc.), generating a red fluorescent product. The second assay used […] fluorescent product. The Km for the Resorufin beta-D-Glucopyranoside and Fluorescein di-beta-D-Glucopyranoside were determined to be 71.2 uM and 855 uM, respectively. The IC50 values of Conduritol B Epoxide, a known glucocerebrosidase inhibitor, were determined to be 87.5 uM and 117 uM, respectively. The use of two difference pro-fluorescent substrates in the screens helped to eliminate false positives. All compounds were screened in a titration series resulting in AC50s (e.g., IC50s or EC50s). Data normalization and AC50 calculations were accomplished using GeneData software.
NCGC Assay Protocol Summary
Both enzyme and substrate were diluted in buffer composed of 50mM citric acid/KH2PO4, 10mM sodium taurocholate and 0.01% tween-20 at pH 5.9. The final concentration of the enzyme was 0.2 nM in both assays. The compound library was titrated in 7 to 15 concentrations for the primary screens with a final concentration ranging from 0.6 nM to 50 uM. This particular assay protocol is for the "blue" substrate, and it was performed in 1536-well plate format as follows:
Blue fluorescence substrate assay:
1 uL substrate (final concentration of 80 uM)
Incubate at room temperature (RT) for 40 minutes
3 uL stop solution (1 M NaOH and 1 M glycine in water)
Read the plate in Viewlux plate reader (Ex=365(10) and Em=440(10)).
For `O=C(O)C[O][Sb][O]CC(=O)O`, the Potency is over 11.4 µM.

`COc1cc2c(cc1OC)[C@@]13CCN4C=C5CCO[C@H]6CC(=O)N2[C@@H]1[C@@H]6[C@H]5C[C@H]43`: the Potency is over 11.4 µM.

Consider `CC1=NN(c2ccc(S(=O)(=O)O)cc2C)C(=[OH+])[C@H]1N=Nc1cc(S(=O)(=O)O)ccc1C(=O)O.O.[Cr]`, for which the Potency was over 11.4 µM.

On to `C[C@@H]1CC[C@@H]2N(C1)C[C@H]1[C@@](O)([C@H](O)C[C@]3(O)[C@H]4CC[C@H]5[C@]6(O)O[C@]4(C[C@]13O)[C@@]5(C)CC[C@@H]6O)[C@@]2(C)O`, for which the Potency is over 11.4 µM. For `C[C@@]12CC[C@H]3[C@H](CCC4=CC(=O)CC[C@H]43)[C@H]1CC[C@H]2OC1(O)C(=O)c2ccccc2C1=O` the value was over 11.4 µM; for `CC[C@@]1(O)C(=O)OCc2c1cc1n(c2=O)Cc2cc3c(NC(=O)CN)cccc3nc2-1`, over 11.4 µM.

On to `NC(N)=NCCN=C(N)N`, for which the Potency was over 11.4 µM. The same measure for `c1cc(C2N3CCCN2CC3)ccn1` (stereo not given): over 11.4 µM; for `O=C1C[C@@H]2OCC=C3CN4CC[C@]56c7ccccc7N1[C@@H]5[C@@H]2[C@H]3C[C@H]46` (tested in a mixture with another compound): over 11.4 µM. Regarding `CN1C[C@H](C(=O)N[C@@]2(C)O[C@@]3(O)[C@H]4CCCN4C(=O)[C@@H](Cc4ccccc4)N3C2=O)C=C2c3cccc4[nH]cc(c34)C[C@@H]21`, the Potency was over 11.4 µM. The same measure for `COc1cc2c(cc1O)C[C@@H]1c3c(cc(O)c(OC)c3-2)CCN1C`: over 11.4 µM; for `COc1cc2c(cc1OC)[C@@]13CCN4CC5=CCO[C@H](CC(=O)O)[C@@H]([C@H]1N2)[C@H]5C[C@H]43`: over 11.4 µM. For `NCCc1c[nH]c2ccc(OC(=O)C(=O)O)cc12` the value was over 11.4 µM. Turning to `CCN=C=NCCCN(C)C`, the Potency is over 11.4 µM. Take `CSCC[C@@H](N)P(C)(=O)O`: the Potency was over 11.4 µM.

Take `O=C(O)[C@H](Cc1cnc[nH]1)N1C(=O)c2ccccc2C1=O`: the Potency was over 11.4 µM. The same measure for `N=C(N)SCc1ccc(Cl)c2ccccc12` (tested in a mixture with another compound): over 11.4 µM.

As for `C[C@H](c1ccccc1)N1CCN([C@@H](C)c2ccccc2)CC1`, the Potency is over 11.4 µM. The same measure for `Cc1ccc(S(=O)ON2CCC(C(=O)O)(c3ccccc3)CC2)cc1` (stereo not given): over 11.4 µM. For `CC[C@H]1CN2CCc3cc(OC)c(OC)cc3[C@H]2C[C@@H]1C[C@H]1NCCc2c1[nH]c1ccc(O)cc21` the value was over 11.4 µM; for `O=C(O)[C@@H]1[C@H](C(=O)O)[C@]2(Cl)C(Cl)=C(Cl)[C@@]1(Cl)C2(Cl)Cl`, over 11.4 µM. The same measure for `O=C(O)c1cc[c]([Hg][S]c2ncnc3nc[nH]c23)cc1`: 0.146 µM (active). Regarding `COc1ccccc1CN1CCCC2(CCN(C(=O)Oc3ccccc3)CC2)C1`, the Potency is over 11.4 µM.

`COc1cc2cc(c1Cl)N(C)C(=O)C[C@H](OC(=O)C(C)C)[C@]1(C)O[C@@H]1[C@@H](C)[C@H]1C[C@](O)(NC(=O)O1)[C@@H](OC)/C=C\C=C(\C)C2`: the Potency is over 11.4 µM. For `C[C@@H]1[C@@H](C)N1C[C@H](O)Cn1ccnc1[N+](=O)[O-]` (stereo not given in full) the value was over 11.4 µM. For `COc1cc2c(cc1OC)[C@]13CC[N@+]4(C)CC5=CCO[C@H]6CC(=O)N2[C@@H]1[C@@H]6[C@@H]5C[C@]34O` the value was over 11.4 µM; for `O=P(O)(OP(=O)(O)c1ccccc1)c1ccccc1` (tested in a mixture with another compound), over 11.4 µM.

On to `c1csc(CN2CCCC3(CCNCC3)C2)n1`, for which the Potency was over 11.4 µM.

As to `CN(C)[C@@H]1C(=O)C(C(N)=O)=C(O)[C@]2(O)C(=O)C3=C(O)c4c(O)cccc4[C@](C)(O)[C@H]3C[C@@H]12`, the Potency is over 11.4 µM.

Consider `c1cncc(CNCCN2CCNCC2)c1`, for which the Potency is over 11.4 µM.

With `Cc1ncc([N+](=O)[O-])n1CCN=[N+]=[N-]`, the Potency is over 11.4 µM. For `C[C@@]12Cc3cnc(-c4ccccc4)nc3C[C@@H]1CC[C@@H]1[C@H]3CC[C@@](C)(O)[C@]3(C)CC[C@@H]12` the value was over 11.4 µM; for `C[C@@H](Cc1ccc(Cl)cc1Cl)NO`, over 11.4 µM; for `Nc1ccccc1O.O.O=C(O)[C@H]1[O][Sb][O][C@H]1C(=O)O`, over 11.4 µM. For `C[C@@H]1[C@H]2C=C[C@@H]1[C@@H](c1c3ccc(=O)c(O)c-3oc3c(O)c(O)ccc13)[C@@H]2C(=O)O` the value was over 11.4 µM; for `c1ccc(CCN2CCOCC2)nc1`, over 11.4 µM; for `C[C@]12CC[C@@H]3[C@H](CCC4=CC(=O)CC[C@]43C)[C@]1(O)CC[C@@]2(O)C(=O)CO`, over 11.4 µM. The same measure for `O=C(Nc1ccc([As](=O)(O)O)cc1)Nc1cccc(Cl)c1Cl`: over 11.4 µM; for `NC[C@@H](Cc1ccccc1)P(=O)(O)O`: over 11.4 µM.

Consider `CC(C)(C)c1cc(C#N)cc(Br)c1OP(=O)(Oc1c(Br)cc(C#N)cc1C(C)(C)C)c1ccccc1`, for which the Potency was over 11.4 µM.

These data come from PubChem BioAssay (NCATS).
